PubChem BioAssay (NCATS)
Values joined by “and” are separate entries in the source; they are usually repeats but may differ in a detail not shown here. Equal entries are not always repeated. Results filed as inconclusive are left out. A call without a number means that no potency is given here. Active and inactive are the calls of the source. Calls come from the whole dose curve.

Experiments:
[1] = Cytotoxicity counterscreen for inhibitors of SARS-CoV-2 cell entry (AID 1645845); note: nearly all actives have a fitted effect of over 50% in size
Procedure, shortened: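 After a 15 min room-temperature ATPLite 1step step, luminescence reflected ATP remaining in HEK293-ACE2 cells exposed to compound for 1 h plus 48 h at 37 C, with percent activity set by cell and no-cell controls.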

[2] = Primary qHTS to identify inhibitors of SARS-CoV-2 cell entry (AID 1645846); settings: activity change, negative = inhibition: at 57.1 µM (top of the series) unless noted; note: nearly all actives have a fitted effect of over 45% in size
Procedure, shortened: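 Luminescence readout (Bright-Glo luciferase) 48 h after pseudoparticle addition. HEK293-ACE2 cells, 1500/well; compound pre-incubation 1 h; Normalized to spike PP and bald PP.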
Potency is the fitted concentration of half-maximal effect.

Row | SMILES | Potency [1] | activity change, negative = inhibition [2] | Potency [2]
1 | C[C@@H]1C[C@H]2[C@@H]3CCC4=CC(=O)C=C[C@]4(C)[C@@]3(Cl)[C@@H](O)C[C@]2(C)[C@@]1(OC(=O)c1ccco1)C(=O)CCl | inactive | -22.6% | –
2 | CCCc1nc(C)c2c(=O)[nH]c(-c3cc(S(=O)(=O)N4CCN(CC)CC4)ccc3OCC)nn12 | inactive | -31% and -14% | –
3 | CN1CCN(c2cc3c(cc2F)c(=O)c(C(=O)O)cn3-c2ccc(F)cc2)CC1 | inactive | – | inactive
4 | CC(=O)[C@@]1(O)CC[C@H]2[C@@H]3C[C@H](C)C4=CC(=O)CC[C@]4(C)[C@H]3CC[C@@]21C | inactive | – | inactive
5 | CC[N+](CC)(CC)CCOC(=O)C(C1CCCC1)C1CCCC1 | inactive | -6.21% | –
6 | C[C@]12CC[C@@H]3c4ccc(O)cc4CC[C@H]3[C@@H]1C[C@@H](O)[C@@H]2O | inactive | -20% and -12.5% | –
7 | CCCCC(=O)O[C@]1(C(=O)CO)[C@@H](C)C[C@H]2[C@@H]3CCC4=CC(=O)C=C[C@]4(C)[C@@]3(F)[C@@H](O)C[C@@]21C | inactive | – | inactive
8 | CCOc1ccccc1C(N)=O | inactive | – | inactive
9 | CC(C(=O)O)c1ccc2c(c1)Cc1cccnc1O2 (configuration not stated) | inactive | -13.6% | –
10 | CCOC(=O)c1ccc(NC(=O)CN2CCCCC2)cc1 | inactive | -7.85% | –
11 | O=C(c1ccc(F)cc1)C1CCN(CCn2c(=O)[nH]c3ccccc3c2=O)CC1 | inactive | -1.25% | –
12 | C[C@H](O)C(=O)Nc1c(I)c(C(=O)NC(CO)CO)c(I)c(C(=O)NC(CO)CO)c1I | inactive | 4.46% | –
13 | O=C(O)CCC(=O)OC[C@@H](NC(=O)C(Cl)Cl)[C@H](O)c1ccc([N+](=O)[O-])cc1 | inactive | -2.41% | –
14 | COc1ccnc2c1CCCCC2S(=O)c1nc2ccccc2[nH]1 (configuration not stated) | inactive | -18.8% | –
15 | CCOC(=O)OC(C)OC1=C(C(=O)Nc2ccccn2)N(C)S(=O)(=O)c2ccccc21 (configuration not stated) | inactive | – | inactive
16 | COc1ccc2c(c1OC)C(=O)O[C@@H]2[C@H]1c2c(cc3c(c2OC)OCO3)CCN1C | inactive | -12.9% | –
17 | CCC(C(=O)OCCN1CCOC(c2ccccc2)C1C)c1ccccc1 (configuration not stated) | inactive | -21.8% | –
18 | CCCCCCCCCCCCOCCOCCOCCOCCOCCOCCOCCOCCOCCO | 11.2 µM (active) | – | 11.2 µM (active)
19 | Cc1c(C)c2c(c(C)c1OC(=O)CCC(=O)OCCO)CC[C@@](C)(CCC[C@H](C)CCC[C@H](C)CCCC(C)C)O2 | inactive | – | 28.2 µM (active)
20 | O=C(O)c1ccc(OCCCOc2ccc(C(=O)O)cc2)cc1 | inactive | -2.21% | –
21 | CN(C)[C@@H](CCOc1cccc2ccccc12)c1ccccc1 | inactive | – | 10 µM (active)

Row | SMILES | Potency [1] | activity change, negative = inhibition [2] | Potency [2]
22 | CC(CNC1CCCCC1)OC(=O)c1ccccc1 (configuration not stated) | inactive | – | inactive
23 | CC(=O)Oc1ccc(C(c2ccc(OC(C)=O)cc2)c2ccccn2)cc1 | inactive | – | inactive
24 | CCOC(=O)NNc1nncc2ccccc12 | inactive | – | inactive
25 | CCCCCCCCCCCCCCCC[N+](C)(C)Cc1ccccc1 | 22.4 µM (active) | – | 17.8 µM (active)
26 | CCOC(=O)n1ccn(C)c1=S | inactive | – | inactive
27 | OCc1ccccc1O | inactive | – | inactive
28 | NC(=O)CCCCC1CCSS1 (configuration not stated) | inactive | – | inactive
29 | OCC(CO)N[C@H]1C[C@](O)(CO)[C@@H](O)[C@H](O)[C@H]1O | inactive | – | inactive
30 | Nc1c(CC(=O)O)cccc1C(=O)c1ccc(Br)cc1 | inactive | – | inactive
31 | Cc1ccc(C(=O)Nc2ccc(S(=O)(=O)O)c3cc(S(=O)(=O)O)cc(S(=O)(=O)O)c23)cc1NC(=O)c1cccc(NC(=O)Nc2cccc(C(=O)Nc3cc(C(=O)Nc4ccc(S(=O)(=O)O)c5cc(S(=O)(=O)O)cc(S(=O)(=O)O)c45)ccc3C)c2)c1 | inactive | -17.2% [at 27.1 µM] | –
32 | Cn1c(=O)c2c(ncn2C)n(C)c1=O | inactive | 0.143% and -10.1% | –
33 | CCOc1ccc(C(=O)OCCN(CC)CC)cc1 | inactive | -1.6% | –
34 | C[C@H](N)C(=O)N[C@@H](C)C(=O)NC1[C@H]2CN(c3nc4c(cc3F)c(=O)c(C(=O)O)cn4-c3ccc(F)cc3F)C[C@@H]12 (some centres not stated) | inactive | -23% | –
35 | O=c1ccc2ccccc2o1 | inactive | – | inactive
36 | O=c1[nH]cnc2c1ncn2[C@@H]1O[C@H](CO)[C@@H](O)[C@H]1O | inactive | – | inactive
37 | CC1(C)O[C@@H]2C[C@H]3[C@@H]4C[C@H](F)C5=CC(=O)C=C[C@]5(C)[C@H]4[C@@H](O)C[C@]3(C)[C@]2(C(=O)CO)O1 | inactive | 12.8% and -23.3% | –
38 | CC(=O)Nc1ccc(S(=O)(=O)Nc2ccc([N+](=O)[O-])cc2)cc1 | inactive | – | inactive
39 | COc1ccc2c(c1)c(CC(=O)OCC(=O)O)c(C)n2C(=O)c1ccc(Cl)cc1 | inactive | – | inactive
40 | Nc1ccc(S(=O)(=O)Nc2nccs2)cc1 | inactive | 4.2% | –
41 | NC(=O)CC[C@@H](N)C(=O)O | inactive | -8.52% | –
